For 28 compounds, outcome, caspase-3 activation and Potency results are on record in PubChem BioAssay (NCATS).

The target in assay [1] is 3',5'-cyclic-AMP phosphodiesterase 4B (Homo sapiens) (UniProt Q07343). Kind of assay: qHTS Assay for Inhibitors of PDE-IV (AID 607; active means well fitted activation curve with a large enough effect in the main read-out, with a control signal flat, not every such curve was filed as active; further: % of control where 0% means no effect). In short, it runs like this:
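Live HEK293 cells with a modified cyclic nucleotide-gated (CNG) channel report intracellular cAMP via membrane-potential dye fluorescence (ex 535/em 590 nm). Endogenous PDE-IV was targeted. Compounds were tested at up to 22.9 uM final; RO 20-1724 100 uM served as control.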

Assay [2] is described as follows: Cellular Toxicity (caspase-3) HepG2 (AID 654).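 Further: cells exposed to compound for 16 hours before reading; 0% = DMSO alone and 100% = caspase signal from 100 µM tamoxifen.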 In short, it runs like this:
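qHTS, HepG2, 1500 cells/well, complete medium; cpd 16 h 37 °C; Caspase-Glo 3/7, 20 min RT; lum. Norm: DMSO vs 100 uM tamoxifen; AC50 Hill fit.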

Assay [3] is described as follows: Cellular Toxicity (caspase-3) Jurkat (AID 655).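 Further: cells exposed to compound for 16 h at 37 °C before reading.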 The following applies: Jurkat caspase-3 activation, luminescence, DMSO = 0%, tamoxifen = 100%; at 92.2 µM (top of the series). In short, it runs like this: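 Jurkat cells (5000/well) in complete medium exposed 16 h at 37 C; caspase-3/7 activity read by Caspase-Glo luminescence after 20 min at room temperature. Normalized to DMSO and 100 uM tamoxifen; AC50 from Hill fits.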

Assay [4] is described as follows: Cellular Toxicity (caspase-3) HUV-EC-C (AID 656). Further: potency means the concentration at half of the fitted maximal effect. An outline of the steps:
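HUV-EC-C cells (1000/well) in complete medium, compound-treated 16 h at 37 °C; caspase-3/7 activity read by Caspase-Glo 3/7 luminescence. Normalized to DMSO (basal) and 100 uM tamoxifen (100%); AC50 from Hill-equation concentration-response fits.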

Assay [5] is described as follows: Cellular Toxicity (caspase-3) SHSY5Y (AID 657). An outline of the steps:
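SH-SY5Y human neuroblastoma cells, 1500/well, exposed to compound for 16 hours at 37 °C in complete medium. Caspase-3/7 activity read by Caspase-Glo luminescence after 1 hr at room temperature, normalized to DMSO and 10 uM staurosporine; AC50 from Hill fit.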

The nature of assay [6]: Cellular Toxicity (caspase-3) BJ (AID 658).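 Further: 0% = DMSO basal and 100% = 10 µM staurosporine.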 In short, it runs like this: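 BJ human foreskin fibroblasts, 1000 cells/well, treated 16 hours at 37 °C in complete medium; caspase 3/7 activity by Caspase-Glo luminescence after 1 hr at room temperature. Normalized to DMSO and 10 uM staurosporine; AC50 from Hill fits.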
A short description of assay [7]: Cellular Toxicity (caspase-3) Mesangial (AID 660). An outline of the steps: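 Concentration-response qHTS: compound-induced rise in caspase 3/7 luminescence in human mesangial cells after 16 h, normalized to DMSO and 100 uM tamoxifen controls.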
Assay [8] is described as follows: Cellular Toxicity (caspase-3) H-4-II-E (AID 663).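 Further: cells exposed to compound for 16 hr before readout.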 In short, it runs like this: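 Rat hepatoma H-4-II-E cells (1500/well) plated 5 hr, then exposed to compound titrations for 16 hr at 37 °C. Caspase-Glo 3/7 luminescence read after 20 min at RT; data normalized to DMSO and 100 uM tamoxifen, AC50 from Hill fits.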
Assay [9] can be described thus: Cellular Toxicity (caspase-3) Hek293 (AID 664).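 Further: cells exposed to compound for 16 h at 37 °C before readout.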 In short, it runs like this: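 Activation of caspase-3/7 is measured as increased luminescence from cleaved peptide-aminoluciferin substrate in HEK293 cells treated 16 hours at 37 °C. AC50 values come from Hill-equation fits of concentration-response data.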
The nature of assay [10]: Cellular Toxicity (caspase-3) N2a (AID 665).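 Further: compound exposure lasted 16 h at 37 °C before readout.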 An outline of the steps:
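Plated mouse neuroblastoma N2a cells received titrated compounds for 16 h in complete medium. Caspase activity was then detected with a peptide-aminoluciferin luminescent reagent.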

Values joined by “and” are separate entries in the source; they are usually repeats but may differ in a detail not shown here. Equal entries are not always repeated. A number with no mark means an inactive call. Results filed as inconclusive are left out. Active and inactive are the calls of the source. Unless noted, the call rests on the fitted dose curve; in most records, active means well fitted curve in the direction sought with a large enough effect; inconclusive means small, poorly fitted or top-dose-only effect, or another doubt; inactive means no such curve, though single readings can be large; an effect the other way counts as inactive or inconclusive.

Sequence of 3',5'-cyclic-AMP phosphodiesterase 4B (Homo sapiens) (Q07343 whole entry, looked up): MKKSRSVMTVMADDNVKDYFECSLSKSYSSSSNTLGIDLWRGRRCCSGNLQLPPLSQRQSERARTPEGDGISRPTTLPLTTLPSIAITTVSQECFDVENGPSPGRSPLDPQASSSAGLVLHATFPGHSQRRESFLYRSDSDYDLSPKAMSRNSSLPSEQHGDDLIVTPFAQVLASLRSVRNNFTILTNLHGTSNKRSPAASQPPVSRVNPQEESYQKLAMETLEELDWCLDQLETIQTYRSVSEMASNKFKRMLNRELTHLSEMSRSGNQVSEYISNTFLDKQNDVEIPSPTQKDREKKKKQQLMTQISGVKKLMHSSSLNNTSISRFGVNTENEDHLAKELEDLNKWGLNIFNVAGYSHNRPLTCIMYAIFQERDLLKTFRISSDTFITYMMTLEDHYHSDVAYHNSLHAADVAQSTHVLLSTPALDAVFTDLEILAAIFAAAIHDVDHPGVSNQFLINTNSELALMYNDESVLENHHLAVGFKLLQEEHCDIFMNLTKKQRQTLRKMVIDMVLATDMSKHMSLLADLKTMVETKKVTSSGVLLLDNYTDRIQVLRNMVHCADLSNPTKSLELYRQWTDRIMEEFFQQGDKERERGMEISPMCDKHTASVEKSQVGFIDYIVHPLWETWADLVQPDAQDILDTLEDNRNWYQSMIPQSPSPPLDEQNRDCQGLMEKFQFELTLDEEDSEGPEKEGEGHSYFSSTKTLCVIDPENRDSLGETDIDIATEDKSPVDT

As to `CCC1(CC)C(=O)C=CNC1=O`, the result in assay [1] was inactive.

For the compound `CCOC(=O)CC(SP(=S)(OC)OC)C(=O)OCC` (stereo not given), the result in assay [2], in [5], in [6], in [7], in assay [8] and in assay [9] was inactive. Moreover, the result in assay [10] was inactive. In addition, the caspase-3 activation in assay [3] was -0.413%. Also, in assay [4], the Potency result was “inactive”.

Regarding `COC(=O)C(c1ccccc1)C1CCCCN1` (stereo not given), the call in assay [2], in assay [5], in assay [6], in assay [7], in assay [8] and in assay [9] was inactive. The call in assay [10] was inactive. Moreover, the caspase-3 activation in assay [3] was 0.101%. In addition, in assay [4], the Potency result is “inactive”.

As to `COP(=S)(OC)Oc1ccc(SC)c(C)c1`, the outcome in assay [2], in assay [5], in assay [6], in assay [7], in assay [8] and in assay [9] was inactive. The outcome in assay [10] was inactive. The caspase-3 activation in assay [3] was 0.672%. The Potency entry in [4] was “inactive”.

With `C=CCN1C[C@H](C)N([C@H](c2ccc(C(=O)N(CC)CC)cc2)c2cccc(OC)c2)C[C@H]1C`, the outcome in assay [1] was inactive.

Take `CCCCC/C=C\C/C=C\C/C=C\C/C=C\CCCC(=O)NCC(=O)O`: the compound was called inactive in assay [1].

In the case of `CCCC(C)(COC(N)=O)COC(N)=O`, the outcome in assay [2], in assay [5], in assay [6], in assay [7], in [8] and in assay [9] was inactive. The outcome in assay [10] was inactive. For the same compound, the caspase-3 activation in assay [3] was 0.151%. For the same compound, the Potency result in assay [4] is “inactive”.

For the compound `O=C(CCCN1CCC2(CC1)C(=O)NCN2c1ccccc1)c1ccc(F)cc1`, in assay [1], the compound was called inactive.

For `Nc1ccccc1`, the call in [2], in [5], in assay [6], in [7], in assay [8] and in assay [9] was inactive. Besides, the result in assay [10] was inactive. The caspase-3 activation in [3] was -1.64%. For the same compound, in assay [4], the Potency entry is “inactive”.

For the compound `COc1c2c(cc3c1OCO3)CCN(C)C2`, the call in assay [1] was inactive.

As to `CCC(C)(C)c1ccc(O)cc1`, the outcome in assay [2], in assay [5], in assay [6], in [7], in assay [8] and in [9] was inactive. The call in assay [10] was inactive. In assay [3], the caspase-3 activation was -1.04%. Besides, in [4], the Potency entry was “inactive”.

On to `C[C@]1(O)CC[C@H]2[C@@H]3CCC4=CC(=O)CC[C@]4(C)[C@@]3(F)[C@@H](O)C[C@@]21C`, for which the outcome in assay [2], in assay [5], in assay [6], in assay [7], in [8] and in [9] was inactive. Besides, in assay [10], the outcome was inactive. Besides, the caspase-3 activation in assay [3] is -1.66%. For the same compound, the Potency entry in assay [4] was “inactive”.

With `O=c1oc2ccccc2c(O)c1Cc1c(O)c2ccccc2oc1=O`, the result in [1] was inactive.

Regarding `CNC(C)(C)Cc1ccccc1`, in assay [1], the result was inactive.

For `Nc1ccccc1C(=O)O`, the compound was classed as inactive in assay [2], in assay [5], in [6], in [7], in assay [8] and in assay [9]. Further, the result in [10] was inactive. Also, in assay [3], the caspase-3 activation is -0.541%. Also, the Potency entry in [4] is “inactive”.

Take `CC(C)NC(C)C`: the result in [2], in assay [5], in assay [6], in assay [7], in assay [8] and in assay [9] was inactive. Also, in assay [10], the call was inactive. The caspase-3 activation in [3] is 0.66%. The Potency result in assay [4] was “inactive”.

`C[C@]12CCC(=O)C=C1CC[C@@H]1[C@@H]2CC[C@]2(C)C(=O)CC[C@@H]12`: the call in assay [2], in assay [5], in assay [6], in assay [7], in assay [8] and in [9] was inactive. The result in assay [10] was inactive. Moreover, the caspase-3 activation in assay [3] is 7.89% and 0.322%. The Potency result in [4] was “inactive”.

As for `COc1cc(OC)c(OC)cc1C=O`, the result in [2], in assay [5], in assay [6], in assay [7], in assay [8] and in [9] was inactive. The outcome in [10] was inactive. Also, in assay [3], the caspase-3 activation was 1.29%. In [4], the Potency result is “inactive”.

With `Oc1ccc(Cl)cc1`, the result in [2], in [5], in assay [6], in assay [7], in [8] and in assay [9] was inactive. Besides, the compound was classed as inactive in assay [10]. In addition, the caspase-3 activation in [3] was -0.847%. For the same compound, the Potency result in assay [4] is “inactive”.

With `CN1C[C@H](C(=O)N[C@]2(C)O[C@@]3(O)[C@@H]4CCCN4C(=O)[C@H](Cc4ccccc4)N3C2=O)C=C2c3cccc4[nH]cc(c34)C[C@H]21`, the compound was classed as inactive in assay [2], in assay [5], in assay [6], in assay [7], in assay [8] and in assay [9]. Further, in [10], the call was inactive. The Potency entry in [4] was “inactive”.

Regarding `O=P1(N(CCCl)CCCl)NCCCO1` (stereo not given), the compound was classed as inactive in assay [1], in [2], in [5], in [6], in [7] and in assay [8]. For the same compound, the compound was classed as inactive in assay [9] and in assay [10]. Further, the caspase-3 activation in assay [3] is -0.663%. The Potency result in [4] was “inactive”.

As for `O=C(O)CCCc1ccc(N(CCCl)CCCl)cc1`, the outcome in assay [1], in assay [6], in [7], in assay [8], in assay [9] and in [10] was inactive. Further, in assay [3], the caspase-3 activation was 96.5% (active). For the same compound, the Potency result in [4] was “inactive”.

Turning to `Clc1ccc(C(c2ccc(Cl)cc2)C(Cl)(Cl)Cl)cc1`, the call in [2], in assay [5], in [6], in assay [7], in assay [8] and in assay [10] was inactive. Further, the caspase-3 activation in [3] was 7.14%. Also, in assay [4], the Potency is 50.1 µM (active).

Consider `COc1ccc2c(c1)C13CCCC[C@@H]1C(C2)N(C)CC3` (stereo not given in full), for which, in assay [1], the compound was classed as inactive.

On to `C[C@]12CCC(=O)C=C1CC[C@@H]1[C@@H]2CC[C@@]2(C)[C@H]1CC[C@]2(C)O`, for which the outcome in assay [2], in [5], in assay [6], in [7], in assay [8] and in assay [9] was inactive. In [10], the result was inactive. Besides, the caspase-3 activation in assay [3] is 22.4%. Besides, in assay [4], the Potency result was “inactive”.

Consider `CC(C)c1cccc(C(C)C)c1O`, for which the compound was called inactive in assay [1], in assay [2], in assay [5], in [6], in assay [7] and in assay [8]. The call in assay [9] and in assay [10] was inactive. Moreover, in assay [3], the caspase-3 activation is 0.709%. Also, the Potency result in assay [4] is “inactive”.

As to `NCCc1ccc(O)cc1`, the call in assay [1], in assay [2], in [5], in assay [6], in [7] and in assay [8] was inactive. For the same compound, the call in assay [9] and in assay [10] was inactive. Besides, in [3], the caspase-3 activation is 3.49%. Further, the Potency result in [4] was “inactive”.

Consider `O=c1[nH]oc2c1CCNC2`, for which the compound was classed as inactive in assay [1].
